From PubChem BioAssay
Rows were chosen to be rich in hits. Some 1.3% of all compounds tested hit in one or more screens of this group.
LmPK inhibitor: LmPK (Leishmania mexicana) enzyme inhibition | purified LmPK, Kinase-Glo ATP luminescence, 1 h | 0.37% of 290,000 active | AID 1721 | Potency, µM (titrated, usually from 57.5 µM), without a hit: at the top dose activity change, negative = inhibition, usual class: inhibitors
Target sequence (Q27686 whole entry, looked up): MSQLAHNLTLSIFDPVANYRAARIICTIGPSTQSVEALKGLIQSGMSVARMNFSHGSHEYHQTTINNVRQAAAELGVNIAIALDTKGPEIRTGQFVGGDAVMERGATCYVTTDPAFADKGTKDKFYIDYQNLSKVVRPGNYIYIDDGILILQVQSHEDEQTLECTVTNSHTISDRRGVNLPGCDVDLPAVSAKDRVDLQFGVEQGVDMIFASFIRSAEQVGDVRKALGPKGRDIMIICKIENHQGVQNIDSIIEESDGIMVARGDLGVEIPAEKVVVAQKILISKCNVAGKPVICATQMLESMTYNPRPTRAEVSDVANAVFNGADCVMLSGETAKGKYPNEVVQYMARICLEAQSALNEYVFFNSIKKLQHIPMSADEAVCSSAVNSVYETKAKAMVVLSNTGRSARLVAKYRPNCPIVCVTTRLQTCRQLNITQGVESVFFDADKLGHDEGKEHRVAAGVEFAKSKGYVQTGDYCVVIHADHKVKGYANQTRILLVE
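In 50 mM imidazole pH 7.2 with 7 mM MgCl2, LmPK (0.1 nM) turned over PEP (0.5 mM) and ADP (0.1 mM) for 1 h at room temperature. Luciferase read-out of ATP.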
AmpC detergent: AmpC beta-lactamase inhibition with detergent present; AmpC hydrolysis of nitrocefin, absorbance 480 nm, 0.01% Triton; Potency, µM (titrated, usually from 114 µM), inactives show at the top dose activity change, negative = inhibition, usual class: inhibitors; 0.041% of 370,000 active; AID 485294;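 also: 0% = no-compound wells and -100% = no-enzyme wells; nearly all actives have a fitted effect of over 25% in size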
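20 mM phosphate pH 7.0 + 0.01% (detergent screen) or 0.0001% Triton X-100; 5.3 nM AmpC reagent; cpd preinc 15 min RT; nitrocefin (800 uM stock) to start; A480 q20 s × 4 min; Activity was normalised to no-enzyme and no-compound control wells.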
AmpC no deterg: blocks E. coli AmpC beta-lactamase in detergent-free assay; AmpC nitrocefin hydrolysis, absorbance 480 nm, 0.0001% Triton; 0.52% of 330,000 active; P00811; Potency, µM (doses to about 57.1 µM), for the others: at the highest dose activity change, negative = inhibition, hits mostly inhibitors; AID 485341;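 also: plate controls were no compound for no effect and no enzyme for full effect; nearly all actives have a fitted effect of over 20% in size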
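AmpC (5.3 nM in the dispensed reagent) in 20 mM phosphate pH 7.0 with 0.01% (detergent screen) or 0.0001% Triton X-100 was preincubated with compounds for 15 min at room temperature. Nitrocefin was then added from an 800 uM solution, and hydrolysis was followed at 480 nm.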
Giardia FBPA inh-1: inhibitors of Giardia lamblia fructose-1,6-bisphosphate aldolase; A8B2U2; purified Giardia FBPA; Potency, µM (doses to about 59.6 µM), for the others: at the highest dose activity, negative = inhibition, usual class: inhibitors; 0.71% of 290,000 active; AID 2451; also: nearly all actives have a fitted effect of over 55% in size
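40 nM FBPA preincubated 10 min at RT with compound (up to 57.5 uM final), then substrate plus GAPDH/TPI/NAD/arsenate coupling and diaphorase/resazurin added. Fluorescence read after 20 min at RT, 525/598 nm.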
AMA1-RON2 inh: AMA1-RON2 (P. falciparum) interaction inhibition; AlphaScreen AMA1-biotinylated RON2 peptide binding; Potency, µM (titrated, usually from 58.2 µM), without a hit: at the highest dose activity change, negative = inhibition, most hits filed as inhibitors; 0.2% of 360,000 active;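 also: 0% = vehicle wells and -100% = peptide control; nearly all actives have a fitted effect of over 45% in size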
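AMA1 (3D7) with his tag at 25 nM final met compounds first, then biotinylated RON2 peptide at 25 nM; detection used donor plus acceptor beads, 10 µg/mL apiece, read by AlphaScreen after 30 min at room temperature.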
Giardia growth: blocks growth of Giardia lamblia trophozoites. shares compounds with Giardia FBPA inh-1. Giardia lamblia trophozoite growth inhibition. Potency, µM (titrated, usually from 57.5 µM), for the others: top-dose activity change, negative = inhibition, most hits filed as inhibitors. 5% of 1,500 active;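 also: trophozoites exposed to compound for 48 h at 37 °C; nearly all actives have a fitted effect of over 70% in size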
Mammalian tox: toxic to mammalian cells in Giardia aldolase counter-screen | shares compounds with Giardia FBPA inh-1 | mammalian cell viability counter-screen, qHTS | Potency, µM (highest dose often 57.5 µM), inactives show at the top dose viability change, negative = toxicity, actives largely listed as inhibitors | 4% of 1,500 active;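 also: Chinese hamster ovary cells used as mammalian cytotoxicity surrogate; viability measured as cellular ATP by luminescence; compound exposure lasted 48 h before reading; nearly all actives have a fitted effect of over 60% in size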
Giardia FBPA inh-2: confirmation of Giardia fructose-bisphosphate aldolase inhibitors | 5% of 1,500 active | purified Giardia aldolase enzyme activity, qHTS | shares compounds with Giardia FBPA inh-1 | Potency, µM (titrated, usually from 57.5 µM), without a hit: at the top dose activity change, negative = inhibition, most hits filed as inhibitors; also: nearly all actives have a fitted effect of over 45% in size
Rabbit aldolase: blocks rabbit muscle aldolase in Giardia aldolase selectivity test. Potency, µM (top dose mostly 57.5 µM), for inactives: at the highest dose activity, negative = inhibition, usual class: inhibitors. Rabbit muscle FBPA enzyme inhibition, selectivity counter-screen. 4% of 1,500 active. shares compounds with Giardia FBPA inh-1; also: nearly all actives have a fitted effect of over 60% in size
GAPDH counter: GAPDH inhibition flagged for Giardia aldolase hits | GAPDH coupling enzyme counterscreen, biochemical, qHTS | shares compounds with Giardia FBPA inh-1 | 6% of 1,500 active | Potency, µM (titrated, usually from 57.5 µM), inactives show at the highest dose activity change, negative = inhibition, hits mostly inhibitors; also: nearly all actives have a fitted effect of over 55% in size
* hit, by the source's call; ? = inconclusive; . = not tested or not shown; [ ] = another dose, or the depositor's remark. Calls follow the shape of the dose curve; as a rule, active = well fitted curve in the direction sought with a large enough effect; inconclusive = small, poorly fitted or top-dose-only effect, or another doubt; inactive = no such curve, though single readings can be large; an effect the other way counts as inactive or inconclusive. Unless noted, % is scaled to controls: 0 for no effect and ±100 for the full control effect; potency is read from the fitted curve at half-maximal effect.

SMILES | LmPK inhibitor | AmpC detergent | AmpC no deterg | Giardia FBPA inh-1 | AMA1-RON2 inh | Giardia growth | Mammalian tox | Giardia FBPA inh-2 | Rabbit aldolase | GAPDH counter
COc1ccc(OC)c(NC(=O)C2C3CCC(C3=C(C)C)C2C(=O)O)c1 (configuration not stated) | 1.2% | -3.6% | -2.5% | 3.55µM* | -2.7% | -8.2%[38.3 µM] | -5.6% | ? | ? | ?
CC1(C(=O)NC(=S)N(CCC#N)Cc2cccnc2)CC1(Cl)Cl (configuration not stated) | -1.4% | 4.3% | -16.9% | 17.7µM* | . | -2.2%[10.4 µM] | 4.7% | 7.0% | 6.7% | 11.3%
CCOC(=O)Cc1csc(NC(=O)CCCc2ccccc2)n1 | -5.0% | 7.4% | -20.2% | 35.5µM* | 10.8% | -23.3% | -1.7% | -16.7% | -6.5% | -11.5%
Cc1cc2cc(C(c3nnnn3CC3CCCO3)N3CCCc4ccccc43)c(=O)[nH]c2cc1C (configuration not stated) | -4.7% | 9.2% | -11.2% | 3.97µM* | 2.6% | 1.0% | -4.5% | -13.2% | -2.9% | -19.5%
C(=C\c1ccccc1)/CN1CCN(Cc2ccc3c(c2)OCO3)CC1 | -3.4% | ? | -31.6% | 7.94µM* | ? | -20.3% | 6.8% | 8.6% | -0.1% | 16.6%
O=C(Nc1ccc(F)cc1)Oc1ccc[nH]c1=O | -4.6% | -4.8% | -16.8% | ? | 18.3% | 6.9%[38.3 µM] | -17.4% | 0.461µM* | ? | -29.7%
COc1ccc(C(=O)C2CCN(C(=O)Nc3ccccc3C)CC2)cc1 | -0.5% | 0.5% | 2.1% | -6.8% | 27.3% | . | . | . | . | .
O=C(NC(=S)N1CCCCC1)c1csc([N+](=O)[O-])c1 | -26.7% | 0.1% | -10.5% | 12.6µM* | 38.5% | 1µM* | -2.6% | -2.5% | 5.2% | 10.2%
O=C(N/N=C/c1cc(Br)c(Br)o1)c1ccc2c(c1)OCCO2 | 1.2% | 0.3% | -51.2% | 12.6µM* | 2.9% | 11.6% | -14.6% | -7.7% | -7.5% | 0.8%
O=C(COC(=O)/C=C/c1cccc(C(F)(F)F)c1)NC1CCS(=O)(=O)C1 (configuration not stated) | . | 8.0% | 114.2% | . | 6.2% | . | . | . | . | .
O=C(Nc1cccc(NC(=O)c2ccco2)c1)c1ccc2c(c1)OCCO2 | -20.7% | ? | -43.9% | -1.9% | -10.7% | . | . | . | . | .
CC1CN(C(=S)NC(=O)c2ccc([N+](=O)[O-])cc2)CC(C)O1 (configuration not stated) | -20.0% | ? | -21.0% | 19.9µM* | 15.9% | 5.01µM* | 10.1% | 1.3% | 14.3% | 2.6%
c1ccc(-c2n[nH]c(-c3ccccn3)n2)cc1 | ? | -13.8% | -5.5% | -18.3% | -23.1% | . | . | . | . | .
Cc1ccc(S(=O)(=O)Nc2cc(C)cn(Cc3ccc(F)cc3)c2=O)cc1 | -0.3% | -2.2% | -37.8% | 15.8µM* | 9.1% | 14.3%[10.4 µM] | -9.3% | ? | ? | 25.1µM*
CCC(C)C(NC(=O)c1ccccc1)C(=O)N1CCN(C(=O)c2ccccc2)CC1 (configuration not stated) | . | . | . | . | 0.4% | . | . | . | . | .
O=C(N/N=C/c1c[nH]c2ccccc12)c1sc2ccccc2c1Cl | -1.7% | 7.1% | -50.9% | -5.6% | 56.0% | . | . | . | . | .
Cc1cc(C)nc(N2N=C(C(F)(F)F)CC2=O)n1 | 2.0% | -1.9% | -0.2% | 11.2µM* | 12.8% | 13.8% | 14.3% | 5.9% | -4.5% | 9.3%
COc1ccc(C(=O)NC(=S)N2CCC(C)CC2)cc1Br | -3.8% | 4.7% | -6.2% | . | 33.7% | . | . | . | . | .
COc1ccc(C(=O)NC(=S)N2CCNC(=O)C2)cc1Br | 0.8% | -2.1% | -4.0% | 17.7µM* | 103.9% | 84.8% | 3.1% | 3.6% | 0.9% | 16.2%
CCn1c(SCC(=O)N=Nc2c(O)[nH]c3ccccc23)nnc1-c1ccc(C(C)(C)C)cc1 | -3.4% | 0.9% | -1.6% | -0.2% | . | . | . | . | . | .
Cc1ccc(NC(=O)C(C)Sc2nnc(C)n2C)cc1 (configuration not stated) | 24.2% | -17.2% | 321.3% | -2.5% | -1.0% | . | . | . | . | .
C=CCNC(=S)N1CCN(Cc2ccccc2)CC1 | -3.8% | -4.3% | -1.5% | 17.7µM* | ? | -11.8%[10.4 µM] | 10.9% | 12.3% | 13.4% | 6.7%
CCN(CC(=O)Nc1c(F)cccc1F)C(=O)c1ccc(C#N)cc1 | 0.0% | -13.7% | 116.5% | 13.9% | -9.2% | . | . | . | . | .
Cc1cc(C(=O)CSc2nc3ccccc3[nH]2)c(C)n1Cc1ccco1 | -0.9% | -13.0% | -56.5% | -7.0% | -22.3% | . | . | . | . | .
COc1ccc(S(=O)(=O)NC(CC(=O)NC2CCCC2)c2ccco2)cc1 (configuration not stated) | 0.4% | 1.4% | 64.8% | 1.8% | 7.4% | . | . | . | . | .
SMILES | LmPK inhibitor | AmpC detergent | AmpC no deterg | Giardia FBPA inh-1 | AMA1-RON2 inh | Giardia growth | Mammalian tox | Giardia FBPA inh-2 | Rabbit aldolase | GAPDH counter
COCCCNC(=O)c1c(NC(=O)c2nc(S(C)(=O)=O)ncc2Cl)sc2c1CCCC2 | . | 11.7% | . | . | . | . | . | . | . | .
C=CCNCCCOc1ccc(Cl)cc1C(C)(C)C | -0.7% | -1.0% | 28.0% | 17.7µM* | -8.1% | 7.1% | -24.9% | -15.2% | -13.7% | -16.0%
COc1ccc(-c2ccc(F)cc2)cc1C1C2C=CCC(C)C2C(=O)N1Cc1ccccc1 (configuration not stated) | . | . | . | -2.3% | . | . | . | . | . | .
Cc1[nH]c2ccc(C(=O)OCC(=O)Nc3cccc(S(N)(=O)=O)c3)cc2c1C | . | -1.3% | -31.0% | . | -2.0% | . | . | . | . | .
O=C(CN(c1ccc(Cl)cc1)S(=O)(=O)c1ccc(Cl)c([N+](=O)[O-])c1)NCCc1ccccc1 | 2.4% | -0.9% | -34.3% | 3.9% | 10.7% | . | . | . | . | .
CC(=O)Nc1nc(C)nc(-c2ccccc2)c1C(C)=O | 0.4% | -9.2% | -11.5% | 15.8µM* | 2.2% | 22.6% | -6.6% | 3.2% | 9.2% | 9.7%
